Shown are actives, neighbours in structure and some others; about 1.8% of the full set was active somewhere.
HDAC3 inh – human HDAC3 inhibition | recombinant HDAC3, fluorogenic peptide/trypsin coupled, fluorescence | AID 2718 | inhibition, % at 8.3 µM | O15379 | 320,000 tested, 0.15% active; in the data active = inhibition above about 26%, passing the limit was not always enough; inconclusive = no clear call, values can overlap the other calls
Neddyl block – blocks human cullin neddylation | P61081+Q13564 | TR-FRET cullin neddylation, biochemical | inhibition, % at 25 µM | 360,000 tested, 0.58% active | AID 651699; in the data active = inhibition above about 36%
GRK2 inh – human GRK2 inhibition via aptamer displacement; P25098; bead flow cytometry, FAM-aptamer displacement from GRK2; inhibition of aptamer binding, % at 10 µM; 330,000 tested, 0.59% active; AID 488847;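 active = inhibition of aptamer binding above 40%, roughly 3 SD of noise, on plates passing a quality check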;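 note: median bead fluorescence of bound FAM aptamer so fluorescent compounds give negative values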
Target sequence (P25098 whole entry, looked up): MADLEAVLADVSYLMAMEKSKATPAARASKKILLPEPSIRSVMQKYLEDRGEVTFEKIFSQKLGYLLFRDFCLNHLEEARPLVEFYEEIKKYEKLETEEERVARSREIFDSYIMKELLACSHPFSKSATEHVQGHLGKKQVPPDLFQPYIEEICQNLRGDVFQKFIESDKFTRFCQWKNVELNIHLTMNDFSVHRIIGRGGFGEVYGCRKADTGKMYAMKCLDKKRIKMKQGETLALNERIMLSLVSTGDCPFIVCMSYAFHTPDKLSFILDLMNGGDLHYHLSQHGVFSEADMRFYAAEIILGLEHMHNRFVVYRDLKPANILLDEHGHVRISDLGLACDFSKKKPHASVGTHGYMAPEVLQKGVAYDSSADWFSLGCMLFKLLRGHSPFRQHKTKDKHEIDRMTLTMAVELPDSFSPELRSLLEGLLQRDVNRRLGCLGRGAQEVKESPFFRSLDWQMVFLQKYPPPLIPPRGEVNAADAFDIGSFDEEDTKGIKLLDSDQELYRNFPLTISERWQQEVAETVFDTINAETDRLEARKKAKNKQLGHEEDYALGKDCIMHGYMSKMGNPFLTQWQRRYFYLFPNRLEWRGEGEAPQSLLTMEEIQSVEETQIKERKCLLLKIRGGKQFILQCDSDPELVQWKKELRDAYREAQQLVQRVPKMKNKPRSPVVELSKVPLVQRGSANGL
H9c2 protect – myocardial damage modulation in H9c2 cells. 360,000 tested, 0.63% active. protection from H2O2 cell death, % at 20 µM. H9c2 cardiomyocytes, H2O2 injury protection, ATPLite, 2 h;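 active = compounds giving at least 50% protection of heart cells from peroxide-induced death in the single-dose screen, raw or plate-pattern-corrected value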
GRK2 CP1 – confirmation of human GRK2 inhibitors displacing RNA aptamer; shares compounds with GRK2 inh; bead-bound GRK2, FAM-aptamer displacement, flow cytometry; aptamer displacement, % at 10 µM; 2,000 tested, 4% active;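 active = aptamer displacement above 40%, near three times the noise of non-fluorescent compounds, on plates passing quality checks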;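 note: negative values mostly reflect intrinsic compound fluorescence rather than true enhancement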
FAM quench CP1 – counter-screen for GRK2 aptamer inhibitors: fluorescent aptamer quenchers. shares compounds with GRK2 inh. Carboxyfluorescein RNA aptamer on beads, flow cytometry quenching; stronger effect = lower value. fluorescence response (% of DMSO), % at 10 µM. 2,000 tested, under 10 active;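 active = compounds that quench the bead-bound fluorescent RNA probe, cutting fluorescence to under half of the solvent control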;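 note: counterscreen run without GRK2 so only probe quenching by compound is measured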
GRK2 CP2 – human GRK2 inhibition confirmation, cherry pick 2; shares compounds with GRK2 inh; bead-bound GRK2, FAM-aptamer displacement, flow cytometry; AID 504782; inhibition of aptamer binding, % at 10 µM; 360 tested, under 10 active;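 active = inhibition of aptamer binding above 40%, about triple the noise seen with nonglowing compounds, on plates passing quality control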;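 note: negative values mostly come from compounds that fluoresce themselves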
FAM quench CP2 – quenches fluorescent RNA aptamer, GRK2 hit artifact | shares compounds with GRK2 inh | carboxyfluorescein RNA aptamer beads, flow cytometry quenching; stronger effect = lower value | fluorescence response vs DMSO, % at 10 µM | 360 tested, under 10 active | AID 588494;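 active = response vs DMSO under 50%, meaning signal dropped by over half, treated as fluorescence quencher; inconclusive = no clear call, values can overlap the other calls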;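 note: labelled aptamer on streptavidin beads without GRK2 as a quench counter-screen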
A number is an active result; 0 = inactive; ? = inconclusive; - = not tested or not shown.

SMILES	HDAC3 inh	Neddyl block	GRK2 inh	H9c2 protect	GRK2 CP1	FAM quench CP1	others
CN1C2CCC1CC(NC(=O)c1cc(S(=O)(=O)N(C)C)c(Cl)cc1Cl)C2 (stereo unspecified)	0	0	0	0	-	-
COc1ccc(C(N)CCc2ccc(C)o2)cc1 (stereo unspecified)	0	0	79.0	0	0	0
Cc1cccc(C)c1-n1nnnc1C1(C)CCC(=O)N1c1ccc(N2CCOCC2)cc1 (stereo unspecified)	-	0	-	-	-	-
COc1ccccc1NC(=O)CC1CCCC1	0	0	61.0	0	0	0
Nc1cc(=O)nc2cn[nH]n12	-	0	-	0	-	-
COc1ccc(S(=O)(=O)NCc2csc(C)n2)cc1OC	0	0	0	0	-	-
Cc1cnc(C(=O)OCC(=O)c2ccc(C)s2)cn1	0	0	45.0	0	0	0
N#CC(c1nc2ccccc2nc1N1CCCC1)S(=O)(=O)c1cccs1 (stereo unspecified)	0	0	0	59	-	-
C=CCn1c(=O)c2ccccc2n2c(=S)[nH]nc12	0	0	98.0	0	0	0
O=C(NCc1ccccc1Cl)c1cccc(NC(=O)c2ccccc2)c1	0	0	0	0	0	0
CCOc1ccccc1C1NC(=O)c2ccccc2N1 (stereo unspecified)	-	-	-	0	-	-
COc1ccc(C(=O)N/C(=C\c2ccccc2)C(=O)Nc2cccc(C(=O)O)c2)cc1	0	0	90.0	0	0	0
Cc1nc(-c2nc(CC(=O)NNC(=O)c3ccc(Cl)cc3)cs2)cs1	0	0	47.0	0	0	0
CCOc1ccc(C(C)=O)cc1COc1ccc(C)nc1[N+](=O)[O-]	0	0	0	0	-	-
COc1ccc(Oc2nc(C)cc(C)c2C#N)cc1	0	0	0	0	-	-
CC(=O)Oc1ccc(C(=O)[C@H]2[C@H]3C(=O)N(c4cccc5ccccc45)C(=O)[C@H]3[C@@H]3C=CC=NN32)cc1	0	0	73.0	0	-	-	GRK2 CP2=0;FAM quench CP2=0
Cc1nc(-c2ccc(NC(=O)CC(C)C)cc2)cs1	0	0	0	0	-	-
CCCCc1nnc(NC(=O)CCN2C(=O)C3CC=CCC3C2=O)s1 (stereo unspecified)	0	0	0	0	-	-
O=C1CC(c2ccc(O)c(O)c2)Oc2c1ccc(O)c2O (stereo unspecified)	0	0	0	0	-	-
Oc1ccc(Cl)cc1C=Nc1ccccc1Br	0	0	0	0	-	-
CC(CCC(=O)O)C1CC[C@@]2(C)C3C(=O)CC4C(C)(C)C(O)CC[C@]4(C)C3C(=O)C[C@]12C (stereo partly specified)	0	0	44.0	0	0	0
Cc1ccc(NC(=O)NC(=O)N(C(C)C)S(C)(=O)=O)nc1	0	53	0	0	-	-
O=C(c1cccc(Br)c1)N1CCCc2ccccc21	0	0	0	0	-	-
COc1cc(C2NC(=O)c3ccccc3O2)ccc1OC(C)C (stereo unspecified)	0	0	0	0	-	-
Cc1cc(=O)oc2cc(OC(C(=O)O)c3ccccc3)ccc12 (stereo unspecified)	0	0	84.0	0	0	0
SMILES	HDAC3 inh	Neddyl block	GRK2 inh	H9c2 protect	GRK2 CP1	FAM quench CP1	others
O=C(CNC(=O)c1ccccc1)N/N=C/c1ccccc1Cl	0	0	47.0	0	0	0
COc1cc(OC)c(C2CC(=O)N3CN(c4ccccc4)CSC3=C2C#N)cc1OC (stereo unspecified)	41.9	0	0	0	-	-
CCOc1ccc2oc(C(=O)OCC(=O)NC3CCCC3)c(C)c2c1	0	-	0	0	-	-
CCN(CC(=O)Nc1c(F)cccc1F)C(=O)c1ccc(Cl)c(S(=O)(=O)N2CCCCC2)c1	0	0	0	0	-	-
COc1ccc(CN2CCNC(=O)C2CC(=O)N2CCCN(C(C)=O)CC2)c(OC)c1 (stereo unspecified)	0	0	0	0	-	-
Cc1cnc(C(=O)OCC(=O)N(Cc2ccccc2)C(C)C)cn1	0	0	42.0	0	0	0
O=C(NCc1ccc(Cl)cc1)c1cc2c(s1)CS(=O)(=O)C2	0	0	0	0	-	-
CCCCn1c(CNC(=O)C(C)(C)C)nc2ccccc21	?	0	83.0	0	0	0
Cc1cc(NS(=O)(=O)c2c(C)[nH]c(=O)[nH]c2=O)ccc1Br	0	0	0	0	-	-
Cc1cc(NC(=O)c2ccccc2NS(=O)(=O)c2c(C)c(C)cc(C)c2C)no1	0	-	0	0	-	-
O=C(Cn1cnc2c(nnn2Cc2ccccc2F)c1=O)OCc1ccccc1	0	0	82.0	0	0	0
O=C(Cn1cnc2c(nnn2Cc2ccccc2F)c1=O)N1CCN(c2ccccc2)CC1	0	0	0	0	-	-
CCc1c(C)nc2ncnn2c1N1CCCC(C(=O)NCc2cccs2)C1 (stereo unspecified)	0	0	51.0	0	0	0
CCCCS(=O)(=O)N1CCCC(C(=O)NCC2CCCO2)C1 (stereo unspecified)	0	0	0	0	-	-
CCOC(=O)C1=C(C)OC(N)=C(C#N)C1c1ccsc1 (stereo unspecified)	0	0	0	0	-	-
CSc1ccc(C=O)cc1	0	0	73.0	0	0	0
Cc1csc(NC(=O)C2CCCCN2S(=O)(=O)c2ccccc2)n1 (stereo unspecified)	0	0	95.0	0	0	0
CN(Cc1ccccc1)S(=O)(=O)c1ccc2[nH]cc(C(=O)NCC3CCCO3)c(=O)c2c1 (stereo unspecified)	0	0	45.0	0	0	0
CC1Cc2ccccc2C(=O)N1 (stereo unspecified)	?	0	0	96.6	-	-
S=C(NCCN1CCOCC1)N/N=C/c1cccs1	0	0	0	0	-	-
CC(=O)Nc1ccc(NC(=O)COC(=O)c2ccc([N+](=O)[O-])o2)cc1	0	0	0	0	-	-
COc1ccc(Cc2nnc(N/N=C/c3ccc(O)cc3O)[nH]c2=O)cc1OC	0	0	0	52	-	-
CC(C)=C1C2CCC1C(C(=O)Nc1cc(C)cc(C)c1)C2C(=O)O (stereo unspecified)	0	0	0	0	-	-
CCn1cc(Cl)c(C(=O)NNC(=O)CCn2cc([N+](=O)[O-])cn2)n1	0	0	63.0	0	-	-	GRK2 CP2=0;FAM quench CP2=0
CCCCCCCN1C2=NCCCN2c2ccccc21	0	0	0	0	-	-
Cn1cc(C(=O)c2ccc(Cl)cc2Cl)cc1C(=O)N/N=C(\N)COc1ccc(F)cc1	0	0	0	0	-	-
CN(C(=O)c1cccc(Nc2ccc(-c3ccc4c(c3)OCCO4)nn2)c1)C1CCCCC1	0	0	0	0	0	0

Bioassay records: PubChem, several laboratories
